A selection: hits, their analogues and other compounds. The true share with any hit is near 18%.
TDP1 inh = inhibitors of human tyrosyl-DNA phosphodiesterase TDP1; Q9NUW8; recombinant TDP1, AlphaScreen DNA substrate cleavage; Potency, µM (series often up to 130 µM), inactives show at the highest dose activity change, negative = inhibition, most hits filed as inhibitors; actives 0.28% (n = 350,000); further: potency means the concentration at half of the fitted maximal effect; nearly all actives have a fitted effect of over 40% in size
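E. coli-derived human Tdp1, 1 nM final. Cpd preinc 15 min RT; substrate 15 nM final, 5 min RT; AS bead mix 10 ug/ml final, 10 min RT. Signal loss = tyrosine-FITC cleavage. No-enzyme wells = max signal.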
IL1B secr inh = inflammasome signaling inhibition, IL-1 beta readout; THP-1 LPS/ATP IL-1B secretion, AlphaLISA, 16 h; active compounds read low; activity change, % at 57.5 µM; actives 4.7% (n = 360,000); AID 743279; in the data active means activity change below about -50%; inconclusive means mostly about -30% to -49%
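Secreted IL-1B measured by AlphaLISA bead assay after 16 h compound exposure of THP-1 cells; compounds (final up to 57.5 uM) added 1 h before LPS (250 ng/mL) and ATP (1.25 mM) stimulation; lower signal means less secretion.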
CtBP-E1A inh = inhibitors of CtBP/E1A interaction | AlphaScreen GST-E1A/His-CtBP binding, 1536-well; active compounds read low | AID 651724 | actives 0.49% (n = 340,000) | activity change, % (concentration not given with the values); in the data active means activity change below about -65%; inconclusive means mostly about -30% to -63%
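Homogeneous bead-based format: GST-tagged E1A captured on glutathione donor beads, His-tagged CtBP on nickel acceptor beads; compounds precede bead addition by 2 h at 37 °C.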
DT40 TDP1 no CPT = qHTS for Inhibitors of human tyrosyl-DNA phosphodiesterase 1 (TDP1): qHTS in cells in absence of CPT | DT40 Tdp1-/- hTDP1 cells, no CPT, ATP luminescence, 48 h | Potency, µM (doses to about 46.2 µM), for inactives: at the top dose activity change, negative = growth inhibition, actives largely listed as inhibitors | actives 15% (n = 420,000); further: potency means the concentration at half of the fitted maximal effect; nearly all actives have a fitted effect of over 55% in size
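Growth of hTDP1-complemented DT40 Tdp1-knockout cells is measured by ATP luminescence after at least 48 hr compound exposure at 37 °C, with DMSO substituting for the 20 nM CPT used in the parallel screen.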
Six1-Eya2 blk = blocks human Six1 binding to Eya2; actives 0.56% (n = 360,000); Q15475+O00167; AlphaScreen GST-Six1/His-Eya2 binding, biochemical; active compounds read low; activity change, % (no concentration beside the values); in the data active means activity change below about -65%; inconclusive means mostly about -30% to -63%
Target sequence (O00167 whole entry, looked up): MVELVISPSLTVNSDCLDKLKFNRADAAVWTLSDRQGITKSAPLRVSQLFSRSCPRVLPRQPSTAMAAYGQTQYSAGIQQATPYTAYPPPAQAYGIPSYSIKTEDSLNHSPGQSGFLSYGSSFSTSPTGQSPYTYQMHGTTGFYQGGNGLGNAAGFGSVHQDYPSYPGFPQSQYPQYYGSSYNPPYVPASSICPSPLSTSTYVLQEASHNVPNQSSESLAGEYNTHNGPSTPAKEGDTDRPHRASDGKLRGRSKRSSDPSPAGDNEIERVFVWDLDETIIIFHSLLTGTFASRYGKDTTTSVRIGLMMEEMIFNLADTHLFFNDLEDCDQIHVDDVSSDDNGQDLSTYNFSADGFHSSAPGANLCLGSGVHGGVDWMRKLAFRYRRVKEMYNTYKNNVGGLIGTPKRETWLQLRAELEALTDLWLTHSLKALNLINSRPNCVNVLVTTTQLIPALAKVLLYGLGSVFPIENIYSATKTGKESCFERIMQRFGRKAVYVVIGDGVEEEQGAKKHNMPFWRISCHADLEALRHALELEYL
Target sequence (Q15475 whole entry, looked up): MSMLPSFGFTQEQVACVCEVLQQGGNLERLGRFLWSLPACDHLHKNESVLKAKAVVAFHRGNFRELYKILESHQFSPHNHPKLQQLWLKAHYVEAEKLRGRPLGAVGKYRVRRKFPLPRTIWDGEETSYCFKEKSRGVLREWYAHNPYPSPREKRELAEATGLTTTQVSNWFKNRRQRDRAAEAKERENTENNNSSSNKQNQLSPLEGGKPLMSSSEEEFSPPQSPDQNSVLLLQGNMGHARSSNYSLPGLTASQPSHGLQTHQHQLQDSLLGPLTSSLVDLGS
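Homogeneous AlphaScreen proximity assay pairing GST-Six1 with His-tagged Eya2 (added as 5X mix: 250 nM and 500 nM) in 50 mM Tris pH 8.0, 300 mM NaCl, 1 mM TCEP. Glutathione donor and nickel acceptor beads; 1 h, 37 °C, dark.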
TDP1 cell CPT = DT40-hTDP1 cell growth loss with CPT; chicken DT40 Tdp1-/-;hTDP1 cells + 20 nM CPT, ATP luminescence, 48 h; actives 12% (n = 420,000); Potency, µM (highest dose often 46.2 µM), for inactives: top-dose activity change, negative = growth inhibition, actives largely listed as inhibitors; further: potency means the concentration at half of the fitted maximal effect; nearly all actives have a fitted effect of over 55% in size
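Chicken DT40 Tdp1-/- cells complemented with human TDP1, 400 cells/well, exposed to compounds plus 20 nM camptothecin for at least 48 h at 37 C; viability read as ATP content by CellTiter-Glo luminescence.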
Starred values were filed as active, the others as inactive; ? = inconclusive; . = no result shown; [ ] = remark or other dose. Unless noted, the call rests on the fitted dose curve; in most records, active means well fitted curve in the direction sought with a large enough effect; inconclusive means small, poorly fitted or top-dose-only effect, or another doubt; inactive means no such curve, though single readings can be large; an effect the other way counts as inactive or inconclusive. On the % scale 0 is the no-effect control and ±100 the full control effect.

SMILES	TDP1 inh	IL1B secr inh	CtBP-E1A inh	DT40 TDP1 no CPT	Six1-Eya2 blk	TDP1 cell CPT
CC1(C)OC(=O)C(=CNc2cccc(O)c2)C(=O)O1	0.5%	-7.5	3.2	5.6%	4.4	0.5%
O=C(NC1CCSc2ccccc21)c1ccc(F)cc1 (stereo not given)	1.8%	-2.6	-0.6	-16.4%	-1.0	-0.2%
O=C(OCCCN1C(=O)c2ccccc2C1=O)c1ccco1	9.1%	15.9	3.4	?	-1.0	?
O=C(NCc1cccnc1)c1cccc(S(=O)(=O)NCc2ccccc2)c1	-5.1%	8.6	0.6	1.8%	-3.6	0.3%
CC(=O)c1c(N2CCN(C)CC2)nc(=S)n(-c2cc(C)ccc2C)c1C	5.5%	0.0	6.4	-17.9%	1.1	5.7%
CSc1ccccc1OC1CCN(Cc2ccccc2)CC1	2.8%	-82.1*	2.9	?	-8.8	-10.3%
CCSc1ncc(Cl)c(C(=O)Nc2ccccc2)n1	1.8%	18.6	7.9	-17.1%	4.3	-27.5%
CCn1nc(C)c(NC(=O)c2ccc(Br)o2)c1C	2.5%	-5.0	18.6	-2.3%	14.5	0.9%
COc1cc(/C=C/C(=O)O)ccc1O	6.8%[56.1 µM]	-17.6	-24.0	-2.4%	7.7	10.2%
O=S(=O)(c1ccc(Cl)cc1)N1CCN(c2nc(-c3ccccc3)nc3ccccc23)CC1	1.0%	.	.	10µM*	.	?
COCCCNc1nc2c(c(=O)n(C)c(=O)n2C)n1Cc1ccccc1	3.7%	.	.	11.6µM*	.	16.4µM*
COC(=O)CSc1nc(C)c(C(=O)Nc2ccccc2C)c(-c2ccc(Cl)cc2)c1C#N	-1.8%	-75.7*	2.1	?	6.9	?
CCC(=O)Nc1ccc(C)cc1-c1nc2ccccc2n(C(C)C(=O)Nc2ccccc2CC)c1=O (stereo not given)	8.6%	.	.	20.6µM*	.	18.4µM*
COc1ccccc1C(=O)NCC(c1ccc(N(C)C)cc1)N1CCc2ccccc21 (stereo not given)	11.2%	.	.	16.4µM*	.	20.6µM*
COCCC(=O)N1CCC(Oc2ccc(C(=O)NCCC3=CCCCC3)cc2)CC1	1.9%	1.9	1.0	?	3.1	16.4µM*
CCOC(=O)Cc1[nH]nc2c1C(c1ccsc1)C(C#N)=C(N)O2 (stereo not given)	2.5%	-64.8*	0.0	?	2.1	?
CCN(C(=O)c1cc(S(=O)(=O)N2CCc3ccccc32)cn1C)c1cccc(C)c1	3.9%	.	.	13µM*	.	?
CCC(C)[C@H]1CNCCN1CCc1cc(C(F)(F)F)cc(C(F)(F)F)c1 (stereo not given in full)	-16.2%	-66.1*	.	18.4µM*	12.8	?
COCCN(Cc1cc2cc(C)ccc2nc1Cl)C(=O)Nc1ccccc1C	0.0%	-69.6*	6.6	15.8µM*	-2.0	16.4µM*
CC(NCc1ccc(OCc2ccc(Cl)cc2)cc1)C(O)c1ccccc1 (stereo not given)	5.5%	-102.9*	-6.7	?	1.0	14.6µM*
Cc1c(-c2ccc(Cl)cc2)noc1C1CCN(CCc2ccccc2)CC1	3.7%	.	.	14.6µM*	.	?
COc1ccc(CNC(=O)c2ccc3c(=O)n4c(nc3c2)CCCCC4)cc1OC	0.1%	13.4	-1.4	?	1.3	?
CCc1ccc(NC(=O)CC2C(=O)N(c3cccc(OC)c3)C(=O)N2C2CCCC2)cc1 (stereo not given)	2.8%	.	.	?	.	16.4µM*
COc1ccc(OCC2c3cc(OC)c(OC)cc3CCN2C(=O)c2ccc(F)cc2)cc1 (stereo not given)	7.8%	.	.	?	.	-28.0%
C/C(=N\NC(=O)C(=O)Nc1cccc(Cl)c1C)c1ccncc1	3.4%	1.5	2.5	14.6µM*	2.9	20.6µM*
SMILES	TDP1 inh	IL1B secr inh	CtBP-E1A inh	DT40 TDP1 no CPT	Six1-Eya2 blk	TDP1 cell CPT
Cn1cc(NC(=O)OCc2ccc(Cl)cc2)c(C(F)(F)F)n1	1.2%	-21.4	14.2	?	6.6	?
Cc1c(C)c(C)c(S(=O)(=O)NCCC(=O)N2CCN(Cc3ccc(C#N)cc3)CC2)c(C)c1C	1.8%	8.2	1.8	8.2µM*	-0.2	16.4µM*
Cc1ccc(C)c(NC(=S)/C(=C(\[O-])c2ccc(OC(F)F)cc2)[n+]2ccccc2)c1	2.9%	31.5	-1.5	?	7.9	-24.5%
Cc1ccc(CN=C(Nc2ccccc2)NC2CCCCC2)cc1	.	-87.1*	-2.7	20.6µM*	-3.7	20.6µM*
COc1cccc(Nc2ccccc2C(=O)O)c1	0.0%	26.4	-1.6	0.6%	1.1	5.4%
COc1ccc(N2C(=O)N3[C@H](c4ccc(Cl)cc4)[C@@H]4C(=O)N(C5CCCCC5)C(=O)[C@@H]4[C@]3(Cc3ccc(Cl)cc3)C2=O)cc1	.	-8.7	3.5	-4.9%	-2.8	-6.1%
CC(=O)C1=C(c2ccccc2)NC(=O)NC1c1ccccc1OCC(=O)Nc1ccccc1 (stereo not given)	-8.0%	0.0	-0.1	?	-0.2	-17.8%
CCOCCCNC(=O)c1ccc2c(=O)n(CCc3ccc(OC)c(OC)c3)c(=O)[nH]c2c1	-1.5%	.	.	4.11µM*	.	6.51µM*
Cc1ccc(SCCC(=O)Nc2ccc(Br)c(C)c2)cc1	-3.0%	-107.6*	-0.9	5.5%	33.0	7.1%
Cc1ccc(/C=N/NC(=O)c2cc(-c3ccc(C)o3)[nH]n2)cc1	.	5.9	0.4	14.6µM*	-7.5	13µM*
CC(NC(=O)NC1CCCCC1)C(c1cccs1)N1CCN(Cc2ccccc2)CC1 (stereo not given)	3.3%	-8.8	-1.8	?	-3.1	?
O=C(COC(=O)CNS(=O)(=O)c1ccccc1)Nc1ccc(Cl)cn1	-2.0%	19.0	5.1	-0.8%	6.4	-0.9%
O=S(=O)(NCC(c1ccco1)N1CCN(c2ccccc2F)CC1)c1ccc(F)cc1 (stereo not given)	2.6%	4.8	2.3	?	-5.7	?
CC(C)CNC(=O)C1(C)CCCN1C(=O)c1cc2ccccc2s1 (stereo not given)	.	-0.1	0.0	-23.4%	27.7	-28.8%
COc1cc(Br)cc(/C=N/N(CCO)C2=NS(=O)(=O)c3ccccc32)c1OC	.	-7.9	?	?	-29.5	?
c1ccc2c(N3CCCCCC3)nc(-c3ccncc3)nc2c1	2.3%	?	-3.3	23.1µM*	-4.5	?

Bioassay records as filed in PubChem BioAssay.
